USP1-UAF1 inh = blocks the human USP1/UAF1 deubiquitinase complex | O94782 | recombinant USP1/UAF1, Ub-Rhodamine cleavage fluorescence | Potency, µM (titrated, usually from 57.1 µM), for the others: at the highest dose activity change, negative = inhibition, hits mostly inhibitors | actives 0.23% (n = 390,000) | AID 743255; further: on the % scale 0 is the no-effect control and ±100 the full control effect; nearly all actives have a fitted effect of over 60% in size
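USP1/UAF1 complex at 1 nM was preincubated with compound for 15 min at room temperature, then Ub-Rho substrate (150nM final) was added. Fluorescence (480/540 nm) was read kinetically, 6 reads every 60 seconds.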
KAT2A inh = blocks human GCN5L2 histone acetyltransferase. Q92830. GCN5L2 HAT assay, ThioGlo1 CoA-SH fluorescence. Potency, µM (highest dose often 58.9 µM), inactives show top-dose activity change, negative = inhibition, most hits filed as inhibitors. actives 0.21% (n = 390,000). AID 504327; further: on the % scale 0 is the no-effect control and ±100 the full control effect
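Compounds, pin-transferred from DMSO stocks, meet 20nM GCN5L2 for 15 min before the reaction begins with H3(1-25) peptide (75uM) and acetyl-CoA (70uM). Thiol-reactive ThioGlo1 reports CoA release over 20 min at room temperature.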
PLK1 PBD inh = blocks phosphopeptide binding to human PLK1 polo-box domain; P53350; Plk1 PBD binding of FITC phosphopeptide, fluorescence polarization; Potency, µM, inactives show max response, negative = inhibition, actives largely listed as inhibitors; actives 2.8% (n = 360,000); AID 720504; further: series mostly up to about 57 µM; on the % scale 0 is the no-effect control and ±100 the full control effect; nearly all actives have a fitted effect of over 65% in size
Target sequence (P53350 whole entry, looked up, the tested form may be a part): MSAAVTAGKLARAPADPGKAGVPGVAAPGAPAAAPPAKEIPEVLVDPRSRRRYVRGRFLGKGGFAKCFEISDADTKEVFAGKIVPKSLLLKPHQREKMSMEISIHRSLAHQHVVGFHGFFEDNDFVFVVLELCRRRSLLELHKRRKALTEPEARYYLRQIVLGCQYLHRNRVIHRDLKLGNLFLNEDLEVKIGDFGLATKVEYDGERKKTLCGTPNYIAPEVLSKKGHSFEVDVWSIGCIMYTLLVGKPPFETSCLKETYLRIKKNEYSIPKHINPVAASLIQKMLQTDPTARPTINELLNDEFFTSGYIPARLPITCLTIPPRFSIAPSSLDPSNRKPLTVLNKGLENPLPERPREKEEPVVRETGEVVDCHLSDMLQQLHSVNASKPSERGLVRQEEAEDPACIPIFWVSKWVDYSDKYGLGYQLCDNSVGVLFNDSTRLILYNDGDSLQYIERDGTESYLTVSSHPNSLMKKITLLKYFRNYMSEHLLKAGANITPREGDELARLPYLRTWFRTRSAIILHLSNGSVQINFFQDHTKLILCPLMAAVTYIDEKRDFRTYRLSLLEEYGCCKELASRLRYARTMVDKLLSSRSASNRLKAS
PTAP TSG101 blk = blocks PTAP/TSG101 interaction to inhibit HIV-1 budding. Potency, µM (highest dose often 115 µM), for inactives: at the highest dose activity change, negative = inhibition, actives largely listed as inhibitors. AID 493005. Q99816. 340,000 tested, under 10 active. Fluorescence polarization, FITC-PTAP peptide / Tsg101 binding; active means well fitted inhibition curve with a large enough effect in the main read-out, with a control signal flat, not every such curve was filed as active; inconclusive means small, poorly fitted or top-dose-only effect, or effect the other way, or a change in a side signal; inactive means no such curve, though single readings can be large or run the other way; further: % of control where 0% means no effect
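Fluorescence anisotropy tracks displacement of a FITC-tagged PTAP peptide (50 nM) from the Tsg101 binding domain (10 uM), following a 20 min room-temperature incubation at pH 7.5.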
VDR inh = blocks the human vitamin D receptor; P11473; VDR-SRC2-3 peptide fluorescence polarization, 2 h; Potency, µM, for the others: max response, negative = inhibition, actives largely listed as inhibitors; actives 0.93% (n = 400,000); further: on the % scale 0 is the no-effect control and ±100 the full control effect
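Reagent solutions, kept cold and dark, are dispensed first; compounds are then pinned in at 23 nl, plates briefly spun, and incubated 2 h at ambient temperature. Inhibition of VDR–SRC2-3 peptide binding is read by fluorescence polarization.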
Active calls of the source: *; u = inconclusive; x = no result shown; ! = a repeat was not active. Sampled rows, rich in hits. Any-hit rate of the full collection: about 3%. Unless noted, the call rests on the fitted dose curve; in most records, active means well fitted curve in the direction sought with a large enough effect; inconclusive means small, poorly fitted or top-dose-only effect, or another doubt; inactive means no such curve, though single readings can be large; an effect the other way counts as inactive or inconclusive. Potency means the concentration at half of the fitted maximal effect.

SMILES	USP1-UAF1 inh	KAT2A inh	PLK1 PBD inh	PTAP TSG101 blk	VDR inh
CCCCCc1c2c(cc(O)c1C(=O)O)OC(=O)c1c(cc(OC)cc1C(=O)CCCC)O2	u	u	27µM*	-11%	79µM*
CN(c1ccc(O)cc1)S(=O)(=O)c1ccc2ccccc2c1	-2%	-9%	-12%	-4%	-9%
O=C1C=C(Nc2cccc3cccnc23)c2ccccc2C1=O	18µM*	-8%	-11%	-3%	u
CN(CCC(=O)c1ccccc1)CCC(=O)c1ccccc1	-12%	1%	27µM*	-1%	-12%
CCCc1nc(N)sc1C(=O)OCC	-3%	0.89µM*	u	-2%	-6%
CC(C)C[C@H](NC(=O)CCn1nnc2ccccc2c1=O)C(=O)O	-8%	-4%	19µM*	0%	-11%
Cc1ccc(CCNS(=O)(=O)c2ccc3c(c2)CCN3C(=O)CCC(=O)O)cc1	-23%	-11%	x	x	7%
OC(Cn1ccnc1)c1ccc(Cl)cc1Cl (stereo unspecified)	4%	-4%	-5%	0%	-10%
COC(=O)c1sccc1NC(=O)CN(C)NS(=O)(=O)c1ccc([N+](=O)[O-])cc1	-9%	-10%	24µM*	-11%	-27%
CC(C)N(C(=O)COC(=O)c1cncc(Br)c1)C(C)C	-6%	4%	21µM*	0%	u
Cc1occc1-c1nnc(SCC(=O)c2ccc(Cl)cc2)n1C	-16%	-5%	-17%	-6%	u
O=C(Oc1ccc(N(Cc2cccs2)C2=NS(=O)(=O)c3ccccc32)cc1)c1ccccc1Cl	-28%	-5%	2.7µM*	1%	u
COc1ccc(N2CCN(C(=O)Cn3cnc4sc(C)c(S(=O)(=O)N5CCC(C)CC5)c4c3=O)CC2)cc1	2%	-1%	x	x	-16%
CCOC(=O)C1=NN(c2ccccc2)C2=NC(C)=C(C(=O)OC)C(c3ccc(C)cc3)N12 (stereo unspecified)	4%	-10%	-7%	1%	-12%
CCC(C)C(=O)Nc1nnc(CCc2ccccc2)s1 (stereo unspecified)	3%	-1%	24µM*	-1%	u
CC(C)NCCCCOc1cccc(Br)c1	4%	-2%	19µM*	0%	u
Cc1noc(C)c1S(=O)(=O)Nc1ccc(C(=O)Nc2ccc(C(C)C)cc2)cc1	-12%	-8%	x	x	-6%
CCOc1ccc(-c2csc(Cn3c(CN4CCN(C)CC4)nc4ccccc4c3=O)n2)cc1	-10%	1%	24µM*	0%	u
COc1c2c(cc3c1C(CC(O)Cc1ccccc1)N(C)CC3)OCO2 (stereo unspecified)	-7%	2%	-10%	-3%	-1%
Fc1ccccc1Nc1nc(Cl)nc(Cl)n1	-7%	-3%	19µM*	-5%	71µM*
NC(=S)n1[nH]c(-c2ccc([N+](=O)[O-])cc2)c(N=Nc2cccc([N+](=O)[O-])c2)c1=O	u	u	21µM*	-10%	u
CC(=O)c1cccc(NC(=O)C2C3C=CC(C3=C(c3ccccc3)c3ccccc3)C2C(=O)O)c1 (stereo unspecified)	-8%	-5%	34µM*	1%	-15%
CCCC(=O)Nc1cc(-c2nnc3c4ccccc4c(C)nn23)ccc1C	-28%	-4%	x	x	5%
CNC(=S)N1CCC(Cc2ccccc2)CC1	-32%	1%	-3%	-5%	10%
COc1ccc(OC)c(NC(=O)c2c(NCc3ccc(N(C)C)cc3)sc3c2CCCC3)c1	-18%	-6%	x	x	4%
SMILES	USP1-UAF1 inh	KAT2A inh	PLK1 PBD inh	PTAP TSG101 blk	VDR inh
Cc1ccc(-n2nnnc2-c2cnoc2-c2cccc(F)c2)cc1	-5%	-3%	21µM*	-4%	50µM*
Fc1cccc(/C=C2\CCCC3=C2NC(=S)NC3c2cccc(F)c2)c1 (stereo unspecified)	-22%	-2%	u	0%	79µM*
COc1ccc(NC(=O)CCS(=O)(=O)c2nc(-c3ccc4c(c3)OCO4)cc(C(F)(F)F)n2)cc1	u	-3%	x	x	u
O=C(CN1C(=O)C2C3CC(C(Br)C3Br)C2C1=O)OCC(=O)c1cccc([N+](=O)[O-])c1 (stereo unspecified)	-20%	2%	21µM*	-2%	-23%
COc1ccc(Cl)cc1NC(=O)Cn1c(=O)n(Cc2ccc(F)cc2)c(=O)c2cccnc21	-3%	3%	x	x	-15%
C=CC#CC1(O)CC(C)[N+](C)(C)CC1C (stereo unspecified)	-8%	-20%	21µM*	0%	-24%
CCc1ccc2oc(-c3ccc(OC)cc3)cc(=Nc3cccc(C(=O)O)c3)c2c1	-24%	-10%	27µM*	-4%	79µM*
COc1c(C2=CC(=O)N(C)C2=O)c2c(n1C)C(=O)c1ccccc1C2=O	x	x	x	x	13µM*
Clc1ccccc1-c1nnc2sc(-c3ccc4c(c3)OCO4)nn12	-8%	-15%	4.7µM*	-6%	u
COC1=CC(=O)C(O)=C(CCCCCCC/C=C/CCCCCCCC2=C(O)C(=O)C=C(OC)C2=O)C1=O	u	x	19µM*	-11%	45µM*
O=C(N/N=C/c1cc(Cl)cc(Cl)c1O)c1ccncc1	32µM*	u	8%	u	-19%
Cc1ccccc1/C=C1\C(=O)Nc2ccc(F)cc21	-21%	-3%	-6%	-2%	-6%
O=C(NCCc1ccccc1)c1ccc(CSc2nc3ccncc3n2Cc2cccc(F)c2)cc1	-18%	2%	x	x	18%
O=C(Nc1nc2ccc(F)cc2s1)C1=COCCO1	-5%	-23%	-14%	1%	-21%
CCN1C(=O)/C(=C\c2ccc(-c3ccc([N+](=O)[O-])cc3OC)o2)SC1=Nc1cccc(C(=O)O)c1	u	-3%	21µM*	-13%	u
[O-][n+]1c2ccccc2cc2ccccc21	-31%	-6%	24µM*	-10%	-14%
C[N+]1(CC2COC3(CCCCC3)O2)CCCCC1 (stereo unspecified)	-10%	-15%	-24%	-3%	8%
CN(C(=O)CSc1nc(-c2ccccc2)c(-c2ccccc2)o1)C1CCS(=O)(=O)C1 (stereo unspecified)	-17%	-8%	30µM*	-8%	-2%
COCCCNC(=O)C(=O)NCC(c1ccc2c(c1)OCO2)N1CCOCC1 (stereo unspecified)	-12%	0%	x	x	8%
Cc1ccc(NC(=O)CN2C(=O)c3ccccc3Sc3ccc(C(=O)N4CCOCC4)cc32)cc1C	-6%	2%	x	x	-1%
CCOC(=O)C1CCCN(C(=O)c2nn(-c3ccc(C)cc3)c(=O)n(C)c2=O)C1 (stereo unspecified)	-16%	-9%	x	x	15%
COc1ccc(C(C2C(=O)CC(C)(C)CC2=O)C2C(=O)CC(C)(C)CC2=O)cc1	-15%	1%	9.5µM*	1%	56µM*
CCCCCC(=O)Nc1cc(S(=O)(=O)O)cc2cc(S(=O)(=O)O)cc(O)c12	u	x	6µM*	-7%	u
COc1ccccc1NS(=O)(=O)c1cccc(NC(=O)c2ccc3ccccc3n2)c1	-22%	-11%	1%	1%	4%

Assay outcomes deposited in PubChem by National Center for Advancing Translational Sciences (NCATS).
